# Compounds with a hit are over-represented: about 10% of the library has one in this group of screens.
# GLS inh = qHTS for Inhibitors of Glutaminase (GLS). Glutaminase kidney isoform, mitochondrial (Homo sapiens), O94925. GLS enzymatic activity, qHTS titration. Potency, µM (titrated, usually from 45.5 µM), actives largely listed as inhibitors. 0.21% of 410,000 active. AID 624170, 2012
#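 Glutamate formation by hKGA was monitored fluorometrically using coupled glutamate oxidase, HRP and Amplex Red. Substrate was added as 1 mM L-glutamine solution; incubation was 30 min at RT after an initial read.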
# JMJD2A Tudor = qHTS Assay for Inhibitors of JMJD2A-Tudor Domain | Lysine-specific demethylase 4A (Homo sapiens), O75164 | AlphaScreen JMJD2A-Tudor / H3K4me3 peptide binding | Potency, µM (top dose mostly 114 µM), most hits filed as inhibitors | 4.4% of 390,000 active; note: nearly all actives have a fitted effect of over 50% in size
# G9a block = qHTS Assay for Inhibitors of Histone Lysine Methyltransferase G9a; Histone-lysine N-methyltransferase EHMT2 (Homo sapiens), Q96KQ7; G9a H3K9 monomethylation, AlphaScreen, 2 h; Potency, µM (doses to about 102 µM), hits mostly inhibitors; 8.8% of 350,000 active; note: nearly all actives have a fitted effect of over 75% in size
#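 AlphaScreen detection with an anti-monomethyl H3K9 antibody quantified product after a 2 h room-temperature reaction containing 500 nM biotinylated H3K9 peptide, 20 µM SAM and 20 nM enzyme, which had been preincubated 15 min with compound.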
# BAZ2B block = qHTS Assay for Inhibitors of BAZ2B; AlphaScreen BAZ2B-H3K14Ac peptide displacement; Potency, µM (series often up to 114 µM), hits mostly inhibitors; 4.4% of 360,000 active; note: nearly all actives have a fitted effect of over 60% in size
#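 Complex of BAZ2B and biotin-H3K14Ac (50 nM apiece) forms over 30 min at RT, then faces library compounds up to 110 uM for another 30 min; AlphaScreen beads added, 20 min dark incubation, luminescence read.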
# HP1b binding inh = HTS for Inhibitors of HP1-beta Chromodomain Interactions with Methylated Histone Tails. Chromobox protein homolog 1 (Homo sapiens), P83916. AlphaScreen HP1-beta / biotin-H3K9me3 peptide binding. Potency, µM (doses to about 114 µM), actives largely listed as inhibitors. 0.56% of 390,000 active; note: nearly all actives have a fitted effect of over 70% in size
#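 HP1-beta protein (50 nM final) preincubated 30 min at room temperature with biotinylated H3(1-18)K9me3 peptide (50 nM) in PBS pH 7.4, 0.01% Tween-20, then compound added for 30 min. AlphaScreen streptavidin donor/nickel chelate acceptor beads (10 ug/mL final), 30 min dark, luminescence read.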
# A number is an active result; . = inactive; ? = inconclusive; / = no result shown; ! = not confirmed by another sample; [ ] = dose if it differs, or a comment. Calls come from the whole dose curve; as a rule, active = well fitted curve in the direction sought with a large enough effect; inconclusive = small, poorly fitted or top-dose-only effect, or another doubt; inactive = no such curve, though single readings can be large; an effect the other way counts as inactive or inconclusive.
SMILES,GLS inh,JMJD2A Tudor,G9a block,BAZ2B block,HP1b binding inh
CCN(c1ccccc1)S(=O)(=O)c1cccc(C(=O)NCc2ccncc2)c1,.,.,.[0.501 µM],.,.
Cc1ccc(Nc2nc(N)nc(CN3CCN(Cc4ccc5c(c4)OCO5)CC3)n2)cc1C,.,?,/,39.8µM,.
CC1CCN(c2ccccc2NC(=S)NC(=O)c2cccs2)CC1,.,?,.[12.7 µM],35µM,?
CNC(=O)CN1C(=O)NC(Cc2c[nH]c3ccccc23)C1=O (stereo unspecified),.,.,.,.,.
OC(c1ccc(F)c(F)c1)c1nc(-c2cccc(C(F)(F)F)c2)cs1 (stereo unspecified),.,/,/,/,/
COCCCNS(=O)(=O)c1ccc2[nH]c3c(c2c1)CCCCC3,.,?,?,?,.
COc1nccnc1NS(=O)(=O)c1ccc(NC(=S)NC(=O)c2ccc(F)c(F)c2)cc1,.,.,50µM,?,.
Cc1nnc(NC(=O)c2cccc(S(=O)(=O)N3CCOCC3)c2)s1,.,.,.[12.7 µM],.,.
CC1(C)[C@@H](O[C@H]2O[C@H](C(=O)O)[C@@H](O)[C@H](O)[C@H]2O[C@@H]2O[C@H](C(=O)O)[C@@H](O)[C@H](O)[C@H]2O)CC[C@]2(C)[C@H]3C(=O)C=C4[C@@H]5C[C@@](C)(C(=O)O)CC[C@]5(C)CC[C@@]4(C)[C@]3(C)CC[C@@H]12,/,/,.,/,/
CC(C)NCc1cccc([N+](=O)[O-])c1,.,20µM,2.5µM,56µM,?
CCC(C)N(C(=O)COC(=O)c1nc2nc(C)cc(C)n2n1)C1CCS(=O)(=O)C1 (stereo unspecified),.,.,15.8µM,.,.
COc1ccc(-n2ncc(C(=O)NCc3ccco3)c2C2CCN(C(=O)OC(C)(C)C)CC2)cc1,.,.,.,.,.
O=C1C=CC(=Nc2ccc(F)cc2)O1,.,45µM,/,/,22µM
O=c1c2ccccc2nc(-c2ccccc2)n1Cc1ccc(Cl)cc1,.,.,.[2.33 µM],.,.
COc1cccc(Nc2nc(CN)cs2)n1,.,/,/,/,/
O=c1c2sc3nc(N4CCOCC4)c4c(c3c2ncn1-c1ccccc1)CCCC4,.,.,.,/,.
O=C(CN(c1ccc(Cl)c(C(F)(F)F)c1)S(=O)(=O)c1ccccc1)N1CCOCC1,.,.,.,.,.
FC(F)Oc1ccc(NC(=S)NC23CC4CC(CC(C4)C2)C3)cc1,.,.,.,?,.
COc1ccc(S(=O)(=O)NC(C)C)cc1C(=O)N1CCOCC1,.,.,.,.,.
O=S(=O)(Nc1c(S(=O)(=O)c2ccccc2)c2nc3ccccc3nc2n1C1CCCCC1)c1ccccc1,.,.,.,.,.
CCc1ccc(NS(=O)(=O)c2cc3c4c(c2)CCN4C(=O)CC3)cc1,.,.,.,.,.
CC(C)CC(=O)N(c1ccc(F)cc1)C1C=CS(=O)(=O)C1 (stereo unspecified),.,.,.,.,.
O=C(Cc1c[nH]c2ccccc12)Nc1nc2ccccc2[nH]1,.,?,79µM,.,.
Cc1ccc(-c2c(C#N)c(N)nc3c2CCCC3)o1,.,.,7.9µM,?,.
COCCn1c(=O)c(-c2ccc(OC)cc2)nc2cnc(OC)nc21,/,/,.[12.7 µM],/,/
SMILES,GLS inh,JMJD2A Tudor,G9a block,BAZ2B block,HP1b binding inh
Cc1nnnn1/C(=C\c1ccccc1)C(=O)OCC(=O)Nc1ccc(Cl)cc1F,.,.,50.1µM,.,.
COc1ccc(CCNC(=O)COC(=O)/C=C/c2cc(OC)ccc2OC)cc1,.,.,/,/,.
CNC[C@@H](C)NC[C@@H](Cc1ccccc1)NCCc1ccccc1,.,.,?,.,.
COc1ccc(OC)c(C2(O)CSC(=Nc3cccnc3)N2Cc2ccco2)c1 (stereo unspecified),.,.,.,63µM,.
CCN(CC)c1ccc(C=Nc2ccc(C)cc2C)c(O)c1,.,.,/,.,.
CCN(CCCNC(=O)COc1cc(=O)n(CC)c2ccccc12)c1ccccc1,.,?,11.2µM,?,.
N=C1/C(=C\c2ccc(-c3cccc(C(=O)O)c3)o2)C(=O)N=C2SC=C(c3ccccc3)N12,.,.[11.4 µM],11.2µM,22.4µM,?
O=C(NCc1n[nH]c(=S)n1-c1ccccc1)c1cccs1,.,16µM,22µM,.,.
CN1CCN(/N=C/c2ccc(-c3ccc([N+](=O)[O-])cc3Cl)o2)CC1,.,56µM,25µM,28µM,?
NC(=O)Cc1nc(-c2ccc([N+](=O)[O-])cc2)cs1,.,.,.,.,.
CC(=O)c1ccc(NC(=O)CCS(=O)(=O)c2ccc3c(c2)n(C)c(=O)c(=O)n3C)cc1,.,79µM,?,79µM,.
O=C(NC(Cc1ccccc1)C(=O)O)/C(=C/c1ccc(Cl)cc1)NC(=O)c1ccco1 (stereo unspecified),?,.,50µM,.,.
Cc1ccc(NC(=O)C2Cc3ccccc3CN2C(=O)c2ccco2)cc1S(=O)(=O)N(C)C (stereo unspecified),.,.,.,.,.
COC(=O)c1c(C)[nH]c(C(=O)C(C)OC(=O)C2CC2C)c1C (stereo unspecified),.,.,.[12.7 µM],.,.
Nc1c(C(=O)NC2CCCC2)c2nc3ccccc3nc2n1N,.,.,50.1µM,.,.
C=CCn1c(C)cc(-c2csc(N)n2)c1C,.,39.8µM,?,50.1µM,?
COCCSc1ccccc1C(=O)NCc1ccc(S(N)(=O)=O)cc1,.,.,45µM,.,.
COc1ncccc1C(=O)NC1CCCc2c1cnn2-c1cc(C)cc(C)c1 (stereo unspecified),.,.,.,.,.
[O-][n+]1c2ccccc2[n+]([O-])c2cc(O)ccc21,.,79µM,1.4µM,40µM,45µM
CCCN1C(=O)c2cc(C(=O)O)ccc2C1O (stereo unspecified),.,89µM,?,56µM,.
C=CCN=C1N[C@@H](c2cccc(C(F)(F)F)c2)C(C(=O)OC)=C(C)N1CC,.,?,28.2µM!,?,.
CC(C)=C1C2CCC1C1C(=O)N(c3nc(-c4ccc(C(C)C)cc4)c(C)s3)C(=O)C21 (stereo unspecified),.,.,/,.,.
CCOC(=O)CNC(=O)CSc1nc(-c2ccc(OC)cc2)ns1,.,.,18µM,.,?
CCCC(=O)Nc1nc(-c2ccc(Cl)s2)cs1,.,.,.,.,.
O=c1c2sc3ccccc3c2n(Cc2cccc(C(F)(F)F)c2)c(=O)n1Cc1ccccc1,.,.,.,.,.
Cc1cccnc1Nc1nc(-c2ccccc2)cs1,.,.,40µM,.,.
COCC(C)n1c(-c2ccc3c(c2)NC(=O)CO3)csc1=Nc1ccc(OC(F)F)cc1 (stereo unspecified),.,?,.[12.7 µM],13µM,?
Cc1[nH]n(-c2ccccc2)c(=S)c1C=Nc1cccc([N+](=O)[O-])c1,.,2.5µM,/,22µM,.
COc1ccc(-c2nc3ccccc3nc2-c2ccc(OC)c(OC)c2)cc1OC,.,.,20µM,.,.
